Assay outcomes as filed in PubChem.
Abeta yeast res: restores growth of yeast expressing A-beta42 peptide; yeast expressing A-beta42, growth rescue, OD600, 48 h; response scale: 0% DMSO, 100% iron-clioquinol control; Potency, µM (highest dose often 46.1 µM), actives largely listed as activators; 0.063% of 410,000 active; AID 1347071; further: nearly all actives have a fitted effect of over 55% in size
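Yeast A-beta toxicity model in growth medium with pinned compounds, 48 h at 30 C; growth read as absorbance at 600 nm. Normalized to FeCl3/clioquinol equimolar mix (positive) and DMSO (negative).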
Mito fusion act: inhibitors of mitochondrial division or activators of mitochondrial fusion; Potency, µM (doses to about 46.1 µM), for the others: top-dose growth rescue (activation), hits mostly activators; S. cerevisiae fusion-defective mutant growth rescue, CellTiterGlo 48 h; 0.23% of 320,000 active; further: % of control where 0% means no effect; nearly all actives have a fitted effect of over 45% in size
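Yeast fusion mutant, YPEG (non-fermentable carbon), compound, 48 h at 37C non-permissive; CellTiterGlo added, 10 min RT, luminescence read. Rescued growth = division inhibition.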
aSyn yeast inh: alpha-synuclein toxicity inhibition in yeast; Yeast expressing alpha-synuclein, growth rescue, BacTiter-Glo, 24 h; Potency, µM (highest dose often 46.1 µM), for inactives: top-dose growth rescue (activation), hits mostly activators; 0.14% of 370,000 active; AID 652106; further: % of control where 0% means no effect; nearly all actives have a fitted effect of over 65% in size
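Galactose-induced alpha-syn yeast (OD600=0.02, raffinose-pregrown) + pinned cpd, 24 hr, 30 deg C; growth by BacTiter-Glo luminescence. Growth restoration scores as activation.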
FUS suppressor: rescues growth of FUS-expressing yeast | Potency, µM (series often up to 76.6 µM), hits mostly activators | 0.24% of 390,000 active | S. cerevisiae FUS-expressing, growth rescue, OD600, 24 h | AID 1347120;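 further: plate controls were DMSO vehicle for no effect and reference control for full effect; nearly all actives have a fitted effect of over 55% in size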
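Galactose (2%) drives FUS expression in yeast precultured in raffinose; seeding density OD 0.005. Test compounds incubated 24hr at 30C and 99% humidity before absorbance at 600 nm was measured.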
TDP43 rescue: rescues yeast growth from TDP-43 toxicity; 1.8% of 410,000 active; TDP-43 expressing yeast growth rescue, BacTiter-Glo, 24 h; Potency, µM (highest dose often 46.1 µM), without a hit: at the top dose growth rescue (activation), usual class: activators; further: % of control where 0% means no effect; nearly all actives have a fitted effect of over 50% in size
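Yeast expressing TDP-43 (pregrown in raffinose, seeded at OD600=0.02 in galactose medium) exposed to compounds 24 hr at 30 deg C. Growth read by BacTiter-Glo luminescence; rescue of toxicity appears as increased signal.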
* marks the source's active call; other numbers are inactive results; i = inactive; ? = inconclusive; . = no result given; [ ] = another dose, or the depositor's remark. Rows were chosen to be rich in hits. Some 2.2% of all compounds tested hit in one or more screens of this group. The call rests on the fitted dose curve; in most records, active means well fitted curve in the direction sought with a large enough effect; inconclusive means small, poorly fitted or top-dose-only effect, or another doubt; inactive means no such curve, though single readings can be large; an effect the other way counts as inactive or inconclusive. Potency means the concentration at half of the fitted maximal effect.

SMILES | Abeta yeast res | Mito fusion act | aSyn yeast inh | FUS suppressor | TDP43 rescue
O=C(c1ccc(C(F)(F)F)cc1)N1CCC(c2noc(-c3ccc(S(=O)(=O)N4CCCC4)cc3)n2)CC1 | i | . | . | i | 14.6%
O=C1CCCN1CCCNS(=O)(=O)c1cccs1 | i | . | -1.0% | i | 6.6%
CC1CCN(c2ccccc2NC(=S)NC(=O)C(C)(C)C)CC1 | 12.6µM* | 12.1% | -2.5% | i | ?
CCOC(=O)c1cnc2c(C(F)(F)F)cccc2c1N1CCOCC1 | i[9.22 µM] | -2.5% | 11.8% | i | 4.9%
COc1ccc(Nc2nnc(SCC3CCCO3)s2)cc1 (stereo not given) | i | 1.2% | -9.6% | i | 28.2µM*
COc1cc(O)c(C(CC(=O)N2CC(C)OC(C)C2)c2ccc3c(c2)OCO3)c(OC)c1 (stereo not given) | . | . | . | i | .
Cc1cccc(-c2nc(CCNC(=O)c3ccco3)cs2)c1 | i | . | -8.5% | i | ?
COc1ccc(CCNc2nc(-c3ccncc3)cs2)cc1OC | i | -1.8% | -6.3% | i | -13.9%
CC(C)CC(COCc1ccc(Cl)cc1)N1CCN(C(=O)c2cccc(C(F)(F)F)c2)CCC1=O (stereo not given) | i | ? | 11.3% | 31.6µM* | 20.5%
CN(C)c1cccc2c1c(NC(=O)Nc1ccc(Cl)cc1Cl)nn2C | i | 2.0% | -0.9% | i | 5.2%
COc1ccc(S(=O)(=O)n2nc(-c3ccco3)nc2NCc2ccc(N(C)C)cc2)cc1 | i | . | . | 31.6µM* | 9.1%
O=C(C1CC1)N1CCN(c2nc3ccccc3s2)CC1 | i | -1.0% | 12.4% | i | -7.6%
O=C1C=C(c2ccc3ncccc3c2)C[C@@H](c2ccc(Cl)cc2)C1 | i | ? | 17.1% | ? | 15.8µM*
CCNC(=S)N/N=C/c1cc(C)n(-c2ccc(Cl)cc2)c1C | i | 29.4% | 5.8% | i | ?
C=CCNc1nc2cc(-c3ccccc3C)sc2c(=O)n1C | i | . | 5.9% | i | 35.5µM*
CCOC(=O)c1cnc2ccc(OCC)cc2c1Nc1ccc(OCc2ccccc2Cl)cc1 | i | . | . | i | -4.1%
Cc1ccccc1-n1c(C)nnc1SC(C)C(=O)NCc1ccco1 (stereo not given) | . | . | -4.8% | . | .
COc1cccc(C(=O)Nc2nnc(-c3ccc(Cl)cc3)o2)c1 | ? | -15.9% | ? | i | 3.16µM*
CCn1c(COc2ccc(Cl)cc2)nnc1SC1CCc2ccccc2C1=O (stereo not given) | i | 17.8µM* | ? | i | 10.6%
CC(Cc1cccs1)NC(=O)Nc1ccc(Cl)cc1 (stereo not given) | i | 7.6% | -13.0% | i | 22.4µM*
CCc1nc2sc3ccccc3c(=O)c2c(=O)n1Cc1ccco1 | i | 15.7% | 25.5% | 31.6µM* | -5.0%
CCOC(=O)C1CCN(c2nc3c(S(=O)(=O)c4ccc(C)c(C)c4)nnn3c3ccc(Cl)cc23)CC1 | i | . | . | ? | 12.6%
CC(=O)Nc1ccc(-c2ccnc3c2CC(C(=O)Nc2ccc(Cl)c(C(F)(F)F)c2)O3)cc1 (stereo not given) | i | . | 0.5% | i | 11.7%
O=C(NCC1COc2ccccc2O1)c1ccc(NC(=O)c2cccc(F)c2F)cc1 (stereo not given) | . | . | . | i | .
Cc1cccc(-n2cnc(C(=O)O)c2)n1 | i | 14.1µM* | 4.7% | i | -8.6%
SMILES | Abeta yeast res | Mito fusion act | aSyn yeast inh | FUS suppressor | TDP43 rescue
COc1ccc2cc(C(=O)N/N=C/c3sc4ccccc4c3O)ccc2c1 | i | 5.1% | 10µM* | . | -10.8%
OC1c2cc(Cl)cc(Cl)c2N=C2CCCN21 (stereo not given) | i | . | 1.7% | i | 29.2%
N#C/C(=C\c1ccco1)Sc1nc2ccccc2s1 | i | 15.4% | -12.8% | i | 15.8µM*
Cc1ccc(CC2(C)C(=O)Nc3c(Cl)ccc(Cl)c32)cc1 (stereo not given) | i | . | 17.8µM* | i | 0.0%
CC[C@@H](CCC1CCCCC1)CN(c1ccccc1)S(C)(=O)=O | . | . | . | i | .
CC(Nc1cc(N2CCN(C(=O)C(C)(C)C)CC2)ccc1[N+](=O)[O-])c1ccccc1 (stereo not given) | i | 0.1% | 0.1% | ? | 20µM*
Cc1ccc(OCC(=O)NNC(=S)NC(=O)C2CCCCC2)c(C)c1 | i | 7.1% | ? | i | 12.6µM*
COc1ccc(CCNc2nc(-c3ccc(C)cc3)cc(C(F)F)n2)cc1OC | i | . | . | i | -0.2%
Cc1nc(N2CCCCC2)c2c(-c3cccs3)csc2n1 | i | 2.6% | -16.8% | i | 15.8µM*
COc1cc2c(NC3CCN(C)CC3)nc(N3CCCN(C)CC3)nc2cc1OCCCN1CCCCC1 | . | . | 4.1% | . | .
N/C(=N\OC(=O)CCCc1ccccc1)c1ccc([N+](=O)[O-])cc1 | i | -1.1% | -5.7% | . | 22.4µM*
COc1ccccc1-c1cc(C(F)(F)F)nc(S(=O)(=O)CCCC(=O)NC(C)C)n1 | i | 4.5% | -1.5% | i | 3.9%
Cc1cccc(Nc2ncnc3onc(-c4cccc(Cl)c4)c23)c1 | i | -9.6% | -1.7% | i | 18.9%
COc1ccc(Cl)cc1NC(=O)CC(C)=O | i | 3.3% | 1.3% | i | 0.0%
Clc1ccc(-c2nnc(-c3ccc(Br)cc3)c(N3CCSCC3)n2)cc1 | i | 3.2% | 7.3% | i | 6.3%
CCOC1=C2CN(S(=O)(=O)c3ccc(C)cc3)[C@H](c3cccc4ccccc34)C[C@H]2[C@H]2C(=O)N(c3ccccc3)C(=O)[C@H]2C1 | i | . | 14.1µM* | i | 18.6%
CCc1ccc(/C=C/C(=O)NC2=NCCS2)cc1 | . | . | . | i | .
NC(=O)c1ccc[n+](CC(=O)NCc2ccc(Cl)cc2)c1 | i | 3.9% | -3.2% | i | 10.1%
O=C(Nc1ccccc1Br)c1ccccc1-c1ccccc1 | i | ? | -3.9% | . | -29.1%
CSc1ncc(Cl)c(C(=O)Nc2cccc(C)c2)n1 | i | 6.0% | 1.4% | . | ?
C[C@H]1[C@@H](OC(=O)NCCc2c[nH]c3ccccc23)CC[C@@]23CCCN2C(=O)CCC[C@@H]13 | . | . | . | i | .
CCN=C1S/C(=C\c2cn(CC)c3ccccc23)C(=O)N1CC | i | 25.9% | 9.2% | i | 17.8µM*
CCOC(=O)c1cc(-c2ccc(C)cc2)n(CCC(=O)NC(C)CC)c1C (stereo not given) | i | 0.3% | 0.9% | i | 14.1µM*
C=CC[C@@H](CC(=O)N[C@H](CO)Cc1ccccc1)C(=O)N[C@@H](COC(=O)[C@@H](CC=C)CC(=O)OC(C)(C)C)Cc1c[nH]c2ccccc12 | i | . | 0.7% | 17.8µM* | -6.2%
Cc1sc2ncn(CC(=O)N3CCN(c4ccccc4)CC3)c(=O)c2c1S(=O)(=O)N1CCC(C)CC1 | i | . | . | 25.1µM* | -1.1%
O=C(COc1ccc(Cl)cc1)NCC(c1ccco1)S(=O)(=O)c1ccccc1 (stereo not given) | i | . | . | i | 6.4%
CC[C@]12C(=O)N(C)C[C@H]([C@@H]3C(=O)N(C)C(=O)[C@@H]31)N2C(=O)c1ccc(Cl)c(Cl)c1 | i | . | 5.3% | i | 20.3%
COc1ccccc1C(=O)Nc1cccc2cccnc12 | i | -9.0% | 8.6% | i | 3.16µM*
